Measured values reported in article PMC7826789 (International Journal of Molecular Sciences, 2021).

What was measured:
Conditions in all cases: Compound Concentration (nM):1000
[1] = system: BRSK2
[2] = system: BTK
[3] = system: BUB1
[4] = system: T1, CAMK1B
T1 construct: gene PNCK

[5] = system: CAMK1D
[6] = system: CAMK1G
[7] = system: CAMK1
[8] = system: CAMK2A
[9] = system: CAMK2B
[10] = system: CAMK2D
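Note: KINOMEscan scanMAX binding as percent activity remaining versus control; lower means stronger binding.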

| SMILES | Percent Control [1] [%] | Percent Control [2] [%] | Percent Control [3] [%] | Percent Control [4] [%] | Percent Control [5] [%] | Percent Control [6] [%] | Percent Control [7] [%] | Percent Control [8] [%] | Percent Control [9] [%] | Percent Control [10] [%] |
| --- | --- | --- | --- | --- | --- | --- | --- | --- | --- | --- |
| CN1CCN(C(=O)c2ccc(NC(=O)Nc3ccc(N(C)c4ccnc(Nc5ccc(CS(C)(=O)=O)cc5)n4)cc3)cc2)CC1.Cl [GW830263A] | 100 | 50 | 46 | 85 | 98 | 88 | 100 | 86 | 86 | 69 |
| CC1=C(C(=O)Nc2ccc3[nH]ncc3c2)C(c2ccc3ccccc3c2)CC(=O)N1 (centres unmarked) [GSK270822A] | 73 | 13 | 60 | 67 | 97 | 91 | 83 | 87 | 87 | 79 |
| Nc1ncnc2occ(-c3ccc(NC(=O)Nc4cc(C(F)(F)F)ccc4F)cc3)c12 [GW770249X] | 88 | 87 | 98 | 94 | 93 | 94 | 77 | 100 | 100 | 100 |
| O=C(Nc1n[nH]c2nc(-c3ccc(O)cc3)c(Br)cc12)C1CC1 [SB-725317] | 47 | 97 | 94 | 100 | 100 | 100 | 100 | 93 | 97 | 100 |
| Cl.O=C(Nc1ccc(Oc2ccc3[nH]c(NC(=O)c4ccccc4)nc3c2)cc1)Nc1cc(C(F)(F)F)ccc1F [GW709042A] | 73 | 93 | 92 | 100 | 97 | 100 | 95 | 100 | 95 | 100 |
| NS(=O)(=O)c1ccc(N/N=C2\C(=O)Nc3ccc(C(=O)NCCc4c[nH]cn4)cc32)cc1 [GW300660X] | 89 | 100 | 54 | 85 | 100 | 100 | 100 | 100 | 100 | 100 |
| COc1cc2ncnc(Nc3ccc4c(cnn4Cc4ccccc4)c3)c2cc1OC.Cl [GW282449A] | 100 | 40 | 100 | 100 | 100 | 100 | 100 | 100 | 100 | 100 |
| CC(C)COC(=O)c1ccc2c(c1)/C(=C/Nc1ccc(S(N)(=O)=O)cc1)C(=O)N2 [GW416981X] | 88 | 100 | 9.8 | 92 | 100 | 100 | 100 | 29 | 71 | 72 |
| CCS(=O)(=O)c1ccc(OC)c(Nc2ncc(-c3cccc(OC)c3)o2)c1 [GW580509X] | 96 | 99 | 95 | 100 | 99 | 100 | 87 | 71 | 80 | 97 |
| C/C(Nc1ccc(S(N)(=O)=O)cc1)=C1/C(=O)Nc2ccccc21 [GW335962X] | 81 | 83 | 90 | 79 | 83 | 86 | 52 | 79 | 72 | 100 |
| Cl.O=C(O[C@H]1CN[C@H](C#Cc2cc3ncnc(Nc4ccc5c(cnn5Cc5ccccc5)c4)c3s2)C1)N1CCOCC1 [GSK200398A] | 100 | 77 | 45 | 69 | 100 | 100 | 100 | 94 | 84 | 95 |
| COc1ccc2[nH]c3c4[nH]c5ccc(OC)cc5c4c4c(c3c2c1)C(=O)NC4=O [GW296115X] | 6.2 | 74 | 29 | 78 | 64 | 76 | 80 | 70 | 100 | 64 |
| COc1cccc(-n2ncc3c(N/N=C/c4ccncc4)ncnc32)c1 [GW784752X] | 61 | 100 | 77 | 99 | 100 | 100 | 99 | 89 | 82 | 100 |
| NS(=O)(=O)c1ccc(N/N=C2\C(=O)Nc3ccc(C(=O)NCc4ccncc4)cc32)cc1 [GW300657X] | 94 | 89 | 49 | 70 | 80 | 88 | 85 | 66 | 78 | 81 |
| CCS(=O)(=O)c1ccc(OC)c(Nc2ncc(-c3cccc(F)c3)o2)c1 [GW621970X] | 89 | 71 | 100 | 100 | 100 | 100 | 100 | 85 | 100 | 100 |
| COc1cc(C=NNc2ncnc3c2cnn3-c2ccccc2)ccc1O [GW513184X] | 73 | 100 | 81 | 100 | 100 | 100 | 100 | 97 | 100 | 100 |
| COC(=O)Nc1nc2ccc(Oc3ccc(NC(=O)Nc4cc(C(F)(F)F)ccc4F)cc3)cc2s1.Cl [GW693917A] | 93 | 72 | 65 | 75 | 90 | 100 | 88 | 93 | 88 | 98 |
